# Source: PubChem BioAssay
# Calls of active or inactive are those of the source. Unless noted, how the calls were made is not given here.
# Experiments:
# [1] = test system: XIP peptide (Xip251-270) binding; assay: XIP fragment 251-270 binding compounds – biochemical, small-molecule microarray, fluorescence 635/667 nm, 0.1 µg/mL protein, primary screen (AID 1182); settings: fluorescent protein binding, 635 nm, higher = more signal, called active from +8 up or from −8 down
# XIP peptide (Xip251-270) = assay: compounds binding XIP fragment 251-270 – biochemical, small-molecule microarray, fluorescence 635/667 nm, 0.5 µg/mL protein, primary screen (AID 1183); settings: fluorescence 635 nm, higher = more signal
# [2] = blood-stage malaria parasite viability loss – strain 3D7, DAPI fluorescence, 100 nL, primary screen (AID 1184);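 further: parasites grown inside human red blood cells in medium with human serum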; settings: P. falciparum 3D7 growth, 3 d, higher = more signal
# [3] = target: Homeobox protein Hox-A13 (Mus musculus) (UniProt Q62424); assay: disruptors of Hoxa13 oligonucleotide interaction – biochemical, fluorescence polarization, labeled oligonucleotide, primary screen (AID 1185); settings: Hoxa13:DNA binding, 15 min, higher = more signal, called active from +8 up or from −8 down
# Chain of Homeobox protein Hox-A13 (Mus musculus) (Q62424 whole entry, looked up): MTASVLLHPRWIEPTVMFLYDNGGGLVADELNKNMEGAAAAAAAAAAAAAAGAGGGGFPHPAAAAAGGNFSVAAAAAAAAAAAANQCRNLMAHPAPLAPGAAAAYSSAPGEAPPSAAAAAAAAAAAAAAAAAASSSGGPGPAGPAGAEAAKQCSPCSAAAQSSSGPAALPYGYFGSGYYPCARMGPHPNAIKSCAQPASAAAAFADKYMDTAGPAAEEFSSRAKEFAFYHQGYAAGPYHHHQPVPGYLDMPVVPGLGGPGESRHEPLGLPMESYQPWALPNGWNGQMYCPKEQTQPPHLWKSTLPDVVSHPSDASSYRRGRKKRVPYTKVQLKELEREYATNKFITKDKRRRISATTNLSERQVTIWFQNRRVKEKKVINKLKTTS
# [4] = blockers of DNA damage checkpoint Chk1 activation – imaging, HeLa, hydroxyurea, phospho-Chk1 antibody, percent positive cells, primary screen (AID 1186); settings: hydroxyurea-induced phospho-Chk1 immunofluorescence imaging, higher = more signal
# [5] = blockers of DNA damage checkpoint Chk1 activation – imaging, HeLa, hydroxyurea, phospho-Chk1 nuclear intensity, primary screen (AID 1187); settings: hydroxyurea-induced phospho-Chk1 immunofluorescence imaging, higher = more signal
Structure (SMILES),composite z-score [1],composite z-score (XIP peptide (Xip251-270)),z-score [2],z-score [3],z-score [4],z-score [5]
C=CCNC(=O)[C@@H]1[C@H]2C(=O)O[C@H](c3ccccc3)[C@H](c3ccccc3)N2[C@H](c2ccc(O)cc2)[C@@]12C(=O)Nc1ccc(C#CCNC(N)=O)cc12,0.33 (inactive),0.0915,-0.1,-3.36 (inactive),-0.0873 (inactive),-0.0078 (inactive)
COC(=O)[C@@]1(Cc2ccc(F)cc2)[C@H]2c3cc(C(=O)N(C)C)n(Cc4ccccc4)c3C[C@H]2CN1C(=O)c1ccccc1,0.578 (inactive),0.766,-1.41,-3.11 (inactive),1.33 (inactive),1.2 (inactive)
[N-]=[N+]=Nc1ccccc1[C@H]1OC(c2ccc(OCCCO)cc2)=N[C@@]1(CCS(=O)(=O)c1ccccc1)C(=O)NCC(O)CO (some centres undefined),-0.193 (inactive),0.557,-1.81,-4.65 (inactive),-0.0536 (inactive),-0.22 (inactive)
C=C[C@@H](COC(=O)OC(C)(C)C)N(Cc1ccc(OC)cc1)S(=O)(=O)c1ccc(Br)cc1,0.323 (inactive),0.219,0.605,-0.981 (inactive),0.344 (inactive),0.447 (inactive)
COC(=O)[C@@]1(Cc2ccc(F)cc2)[C@H]2c3cc(C(=O)N4CCCC4)n(Cc4ccc(S(C)(=O)=O)cc4)c3C[C@H]2CN1C(=O)c1ccccc1,0.845 (inactive),0.116,-1.46,-4.4 (inactive),0.396 (inactive),0.172 (inactive)
COc1cc2c(cc1O)C(C1CC1)N(Cc1sc3ccccc3c1Cl)CC2 (centres undefined),0.275 (inactive),0.637,-1.23,-2.44 (inactive),-0.147 (inactive),0.302 (inactive)
C=C(CCCC)/C(=C/C[C@H](OC(=O)c1ccncc1)c1ccccc1OCCO)c1cnc2ccccc2c1,0.8 (inactive),0.575,-2.96,-4.41 (inactive),0.618 (inactive),0.783 (inactive)
O[C@@H](Cc1ccccc1)[C@H]1C2C=CCCC=C2CN1Cc1cccc(Cl)c1 (some centres undefined),0.164 (inactive),0.421,0.461,-7.63 (inactive),0.415 (inactive),0.0708 (inactive)
CN1C(=O)C2C=CC(C(O)c3ccc([N+](=O)[O-])cc3)N(N3CCCCC3)C2C1=O (centres undefined),0.0993 (inactive),0.471,-0.114,-3.98 (inactive),-0.224 (inactive),-0.167 (inactive)
CC(CO)N1C(=O)[C@@H]2C3C(=O)OCCC/C=C\[C@H]3OC23C=CCN(C(C)(C)C)C(=O)[C@@H]13 (some centres undefined),0.453 (inactive),-0.0516,0.67,-4.72 (inactive),-0.423 (inactive),-1.21 (inactive)
COc1ccccc1CN1C(=O)c2ccccc2[C@@]2(Cc3ccccc3N(CC(C)C)C2=O)[C@@H]1c1ccc(CO)cc1,-0.25 (inactive),0.607,-0.422,-0.795 (inactive),-0.132 (inactive),-0.425 (inactive)
CCCCCN1CC=CC23O[C@@H]4/C=C\CCC(C)OC(=O)C4[C@H]2C(=O)N(C(C)CO)[C@@H]3C1=O (some centres undefined),0.176 (inactive),0.0664,-0.107,-4.77 (inactive),-0.808 (inactive),-0.732 (inactive)
COC(=O)C(CC#Cc1ccc2c(c1)[C@]1(C(=O)N2)[C@H](c2ccc(OCCO)cc2)N2[C@H](c3ccccc3)[C@H](c3ccccc3)OC(=O)[C@H]2[C@@H]1C(=O)N1CCc2cc(OC)c(OC)cc2C1)C(=O)OC,0.0734 (inactive),0.78,-2,-1.29 (inactive),0.192 (inactive),0.492 (inactive)
COC(=O)[C@H](Cc1ccccc1)N[C@@H](/C=C/C1CC1)[C@H](O)Cc1ccccc1,-0.207 (inactive),-0.432,-0.986,-5.71 (inactive),-0.157 (inactive),-0.295 (inactive)
COc1ccc(/C=C/C=O)cc1,-0.338 (inactive),0.185,1.01,0.0055 (inactive),0.0257 (inactive),0.0335 (inactive)
CCOC(=O)C[C@H]1[C@H](OC(=O)c2ccc(C(=O)c3ccccc3)cc2)[C@@H](NC(=O)c2ccccc2)c2cc(OCCCO)ccc2N1C(=O)c1ccc2ccccc2n1,0.0933 (inactive),0.0113,-1.43,-3.02 (inactive),0.193 (inactive),-0.363 (inactive)
CC1CC/C=C\[C@H]2OC34C=CCN(C(C)(C)C)C(=O)[C@H]3N(CCO)C(=O)[C@@H]4C2C(=O)O1 (some centres undefined),-0.892 (inactive),0.833,-0.162,-5.01 (inactive),-0.878 (inactive),-0.798 (inactive)

Structure (SMILES),composite z-score [1],composite z-score (XIP peptide (Xip251-270)),z-score [2],z-score [3],z-score [4],z-score [5]
C=C[C@H](C)[C@@H](OC(=O)Nc1ccc(OC)cc1)c1ccc(O)c2ccccc12,0.863 (inactive),0.251,0.0221,-4.35 (inactive),-0.025 (inactive),0.099 (inactive)
CC(C)C(=C=CC[C@@H](O)c1ccc(OCCO)cc1)C[C@@H](O)c1ccccn1,1.5 (inactive),0.198,-0.278,-5.14 (inactive),-0.329 (inactive),-0.22 (inactive)
COC(=O)c1c(CC[C@@H](CO)NC(=O)NCCn2cc(C3(O)CCCC3)nn2)oc(C(C)=O)c1C(=O)OC,0.333 (inactive),-0.0213,-0.72,-1.9 (inactive),0.0528 (inactive),-0.0849 (inactive)
COc1ccc(C#Cc2ccc3c(c2)[C@]2(C(=O)N3)[C@H](C(=O)Nc3nc4ccccc4s3)[C@H]3C(=O)O[C@H](c4ccccc4)[C@H](c4ccccc4)N3[C@@H]2c2ccc(O)cc2)cc1,0.0642 (inactive),0.73,-0.435,-0.717 (inactive),-0.0599 (inactive),-0.17 (inactive)
COC(=O)C(CC#Cc1ccc2c(c1)[C@]1(C(=O)N2)[C@H](c2ccc(OCCO)cc2)N2[C@H](c3ccccc3)[C@H](c3ccccc3)OC(=O)[C@H]2[C@@H]1C(=O)Nc1nc2ccccc2s1)C(=O)OC,0.081 (inactive),0.54,-1.79,0.63 (inactive),-0.378 (inactive),-0.763 (inactive)
O=C(N1CCCCC1)[C@]1(Cc2ccccc2)N=C(c2ccc(OCCCO)cc2)O[C@@H]1c1ccccc1,0.0557 (inactive),0.657,-2.79,-4.71 (inactive),-0.6 (inactive),-0.641 (inactive)
COC(=O)C(CC#Cc1ccc2c(c1)[C@]1(C(=O)N2)[C@H](C(=O)Nc2nc3ccccc3s2)[C@H]2C(=O)O[C@H](c3ccccc3)[C@H](c3ccccc3)N2[C@@H]1c1ccc(O)cc1)C(=O)OC,0.297 (inactive),0.794,-1.89,-0.424 (inactive),-0.558 (inactive),-1.09 (inactive)
NC(=O)N1C(=O)C2C(C1=O)C1C=C(c3ccc(CO)cc3)C2C(c2cccs2)N1Cc1cccc(OC(F)(F)F)c1 (centres undefined),0.0478 (inactive),-0.814,-2.86,-1.04 (inactive),0.0422 (inactive),0.723 (inactive)
OCCCC1=CC(c2cccs2)N(Cc2cc3c(cc2Br)OCO3)CC1 (centres undefined),0.412 (inactive),0.435,-1.82,-2.36 (inactive),0.32 (inactive),0.998 (inactive)
COc1cc(Br)cc(C(O)C2C=CC3C(=O)N(C)C(=O)C3N2N2CCCCC2)c1OC (centres undefined),-0.0992 (inactive),0.823,-0.11,-2.65 (inactive),0.293 (inactive),0.0293 (inactive)
CC(=O)NCCCC[C@@H]1NC(=O)[C@H]2C[C@@H](C(=O)NCCCCCCNC(=O)CS)[C@@H](c3ccc(O)cc3)N2C1=O,0.957 (inactive),0.818,-1.26,-4.69 (inactive),0.307 (inactive),0.663 (inactive)
CN1C(=O)C2C=CC(C(O)c3ccccc3)N(N(c3ccccc3)c3ccccc3)C2C1=O (centres undefined),-0.274 (inactive),-0.0284,0.796,-1.72 (inactive),0.812 (inactive),0.606 (inactive)
COCCOC(=O)N1C(=O)[C@@]2(c3cc(C#Cc4ccc(OC)cc4)ccc31)[C@H](c1ccccc1OCCO)N1[C@H](c3ccccc3)[C@H](c3ccccc3)OC(=O)[C@H]1[C@@H]2C(=O)NC[C@H](O)c1ccccc1,0.159 (inactive),0.815,-1.8,-1.34 (inactive),-0.203 (inactive),-0.29 (inactive)
[N-]=[N+]=Nc1ccccc1[C@H]1OC(c2ccc(OCCCO)cc2)=N[C@@]1(CCS(=O)(=O)c1ccccc1)C(N)=O,1.21 (inactive),0.941,-1.42,-4.72 (inactive),-0.23 (inactive),0.052 (inactive)
COCCCNC(=O)[C@]1(CCC(=O)OC(C)(C)C)N=C(c2ccc(OCCCO)cc2)O[C@@H]1c1ccccc1CN=[N+]=[N-],-0.0552 (inactive),0.848,-2.08,-6.66 (inactive),-0.113 (inactive),-0.534 (inactive)
C=CCNC(=O)[C@H]1[C@@H]2C(=O)O[C@@H](c3ccccc3)[C@@H](c3ccccc3)N2[C@@H](c2ccccc2OCCO)[C@]12C(=O)Nc1ccc(C#CCC(C(=O)OC)C(=O)OC)cc12,0.924 (inactive),0.737,-2.25,-2.6 (inactive),-0.0106 (inactive),0.259 (inactive)
CC(C)N1C(=O)c2ccccc2[C@](C)(C(=O)NCCN2CCOCC2)[C@@H]1c1ccc(CO)cc1,0.0317 (inactive),-0.119,0.437,-3.78 (inactive),-0.155 (inactive),-0.332 (inactive)
